Assay results from the supplement of paper PMC3545927.
This is one part of the list. How many sequences the whole screen found active is unknown.

Molecular target: furin, P09958
Test: furin cleavage Z-score vs untreated control; higher = more cleavage, active = 3.5 or more, inactive = 1 or less, 8 variable residues between constant flanks
How it was run: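 Purified furin cleaved 8-mer peptides that were fused to a cDNA oligonucleotide and held on magnetic beads by their N-terminus. Each 0.01 ml reaction used a 1:10 enzyme:substrate ratio in 50 mM HEPES pH 7.5 with CaCl2 and NaCl and ran 7.5, 15 or 30 min. Released DNA was adapter-tagged by PCR and sequenced, and read counts gave abundance. The cleavage Z-score came from log counts against furin-free reactions, lowess-adjusted and scaled by median absolute deviation.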

Chain of furin, P09958 (P09958 whole entry): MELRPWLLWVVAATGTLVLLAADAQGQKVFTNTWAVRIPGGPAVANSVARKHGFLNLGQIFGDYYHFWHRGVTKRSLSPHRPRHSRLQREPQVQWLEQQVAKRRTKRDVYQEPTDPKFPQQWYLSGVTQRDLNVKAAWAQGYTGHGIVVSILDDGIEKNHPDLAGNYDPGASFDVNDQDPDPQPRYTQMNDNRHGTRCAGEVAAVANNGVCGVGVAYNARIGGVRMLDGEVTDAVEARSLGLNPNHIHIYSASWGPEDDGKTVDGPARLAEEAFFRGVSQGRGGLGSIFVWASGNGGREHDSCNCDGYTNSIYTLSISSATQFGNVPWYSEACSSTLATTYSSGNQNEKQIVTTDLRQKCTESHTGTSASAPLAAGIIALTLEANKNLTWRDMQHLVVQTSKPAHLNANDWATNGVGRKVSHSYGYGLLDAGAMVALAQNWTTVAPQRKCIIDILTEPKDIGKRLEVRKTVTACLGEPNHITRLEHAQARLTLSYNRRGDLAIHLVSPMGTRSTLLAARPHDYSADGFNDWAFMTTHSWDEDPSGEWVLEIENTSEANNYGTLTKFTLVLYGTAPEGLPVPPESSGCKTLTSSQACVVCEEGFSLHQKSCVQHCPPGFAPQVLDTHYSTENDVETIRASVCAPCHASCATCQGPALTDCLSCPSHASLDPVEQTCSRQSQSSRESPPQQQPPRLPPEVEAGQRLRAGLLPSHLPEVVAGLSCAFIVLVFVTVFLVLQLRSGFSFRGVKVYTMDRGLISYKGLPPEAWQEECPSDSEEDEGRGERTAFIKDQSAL

Sequence | furin cleavage Z-score (7.5 min) | furin cleavage Z-score (15 min) | furin cleavage Z-score (30 min)
CAEVFCVQPEAGNASASA [HC1442] | -0.865 (inactive) | -0.957 (inactive) | -0.965 (inactive)
CAMMSRIFRHAGNASASA [FS-1236] | -0.468 (inactive) | -0.194 (inactive) | 1.99
CAMKIRRRRHAGNASASA [FS-275] | 6.27 (active) | 6.38 (active) | 5.11 (active)
CAVACCSMSYAGNASASA [HC2003] | -0.939 (inactive) | 1.22 | 0.305 (inactive)
CARMKRESLMAGNASASA [FS-3228] | 9.24 (active) | 10.5 (active) | 11.4 (active)
CARMKRILQRAGNASASA [FS-2720] | 0.0731 (inactive) | 1.31 | 0.696 (inactive)
CARMKREDLNAGNASASA [FS-2718] | 11.1 (active) | 11.1 (active) | 9.09 (active)
CARMKRYILHAGNASASA [FS-2222] | 2.82 | 6.82 (active) | 8.57 (active)
CAEAADAILHAGNASASA [HC268] | 1.3 | -1.15 (inactive) | 0.548 (inactive)
CARKKKEEEMAGNASASA [FS-2264] | -1.03 (inactive) | -1.15 (inactive) | -0.39 (inactive)
CARMKRVWDRAGNASASA [FS-2722] | 2.92 | -0.324 (inactive) | 0.97 (inactive)
CARMKREITTAGNASASA [FS-2047] | 9.07 (active) | 9.89 (active) | 7.88 (active)
CATTPCTGSWAGNASASA [HC76] | 0.592 (inactive) | 0.698 (inactive) | 0.31 (inactive)
CAKQKALGLLAGNASASA [HC1025] | -0.454 (inactive) | 1.56 | 0.147 (inactive)
CALLLAAGVGAGNASASA [HC1659] | -1.34 (inactive) | -0.972 (inactive) | 0.0513 (inactive)
CADREVVTSTAGNASASA [HC2293] | 0.73 (inactive) | -0.878 (inactive) | 0.0278 (inactive)
CANVDQDLVGAGNASASA [HC712] | -0.364 (inactive) | -0.928 (inactive) | 0.183 (inactive)
CARALAHGVRAGNASASA [HC235] | -1.61 (inactive) | -0.489 (inactive) | -0.193 (inactive)
CARHRRQIDRAGNASASA [FU5] | 8.52 (active) | 9.09 (active) | 7.54 (active)
CARHRRTPDRAGNASASA [FS-2555] | 3.94 (active) | 6.66 (active) | 4.45 (active)
CARHRARSVRAGNASASA [HC1621] | 5.03 (active) | 5.34 (active) | 5.83 (active)
CACSQHLPYIAGNASASA [HC1016] | -1.19 (inactive) | -4.19 (inactive) | -2.45 (inactive)
